The values below come from PubChem BioAssay.

Molecules are shown by their SMILES. “And” between values parts separate entries of the source, which are not always exact repeats. Equal values may be shown once. The source made the active and inactive calls.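 How the source made its calls: active means visually confirmed hit in the image check and inhibition above 20%; inconclusive means visually confirmed hit but inhibition not above 20%; inactive means no visual hit in the image check.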

One assay can be described thus: endothelial E-selectin expression blockers – imaging, HUVEC, immunofluorescence, MLSMR starter and 10KST1 sets, primary screen (AID 487).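 On inhibition: signal is fraction of cell area covered by stained E-selectin grains.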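 On nuclei count: 100% = median nuclei count of all wells on the same plate.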 As to conditions: HUVEC TNFalpha-induced E-selectin immunofluorescence imaging, at 2 µM; inhibition: stronger effect = higher value; nuclei count: measured here: cell number, toxicity.
`CN1Cc2c(N)cccc2C(c2ccccc2)C1` (stereo not given): the nuclei count was 131% and the inhibition is -73% (inactive).
Consider `Cc1cn([C@H]2C=C[C@@H](CO)O2)c(=O)[nH]c1=O`, for which the nuclei count turned out to be 123% and the inhibition was -114% (inactive).
For `COC(=O)c1ccc(N2C(=O)CC(N3CCN(C(=O)c4ccco4)CC3)C2=O)cc1` (stereo not given) the same measures were 104% and -195% (inactive).
In the case of `C[C@H]1C[C@H]2[C@@H]3CCC4=CC(=O)C=C[C@]4(C)[C@@]3(Cl)[C@@H](O)C[C@]2(C)[C@@]1(O)C(=O)CO`, the inhibition was -5.2% (inactive) and the nuclei count was 113%.
For `CCCC1O[C@@H]2C[C@H]3[C@@H]4CCC5=CC(=O)C=C[C@]5(C)[C@H]4[C@@H](O)C[C@]3(C)[C@]2(C(=O)CO)O1` (stereo not given in full) the same measures were -133% (inactive) and 138%.
In the case of `CNCCC(Oc1ccc(C(F)(F)F)cc1)c1ccccc1` (stereo not given), the nuclei count was 127% and the inhibition was -36.9% (inactive).
Regarding `Clc1ccc(Cn2c(CN3CCCC3)nc3ccccc32)cc1`, the nuclei count stood at 133% and the inhibition was -57.5% (inactive).
As for `CC(C)NCC(O)COc1ccc(CC(N)=O)cc1` (stereo not given), the inhibition is -96.5% (inactive) and the nuclei count is 135%.
For the molecule `CC(C)C[C@H]1C(=O)N2CCC[C@H]2[C@]2(O)O[C@](NC(=O)[C@@H]3C=C4c5cccc6[nH]c(Br)c(c56)CC4N(C)C3)(C(C)C)C(=O)N12` (stereo not given in full), the nuclei count is 122% and the inhibition was -74.8% (inactive).
Regarding `CCOC(=O)c1cc2c(=O)n3cccc(C)c3nc2n(CCc2ccccc2)c1=N`, the inhibition was -145% (inactive) and the nuclei count amounted to 116%.
Turning to `CC(=O)OCC1=C(C(=O)O)N2C(=O)[C@@H](NC(=O)Cc3cccs3)[C@H]2SC1`, the inhibition is -35% (inactive) and the nuclei count stood at 116%.
As to `Cc1cccc(Nc2ccccc2C(=O)O)c1C`, the nuclei count was 118% and the inhibition is -91.2% (inactive).
`CC(COc1ccccc1)N(CCCl)Cc1ccccc1` (stereo not given): the inhibition is -41.5% (inactive) and the nuclei count turned out to be 106%.
For `Cc1cc(C)nc(NS(=O)(=O)c2ccc(N)cc2)n1` the same measures were -28.5% (inactive) and 107%.
For `COc1cc(C2C(C#N)=C(N)Oc3cc(N)ccc32)cc(OC)c1OC` (stereo not given) the same measures were -83.7% (inactive) and 80.5%.
The matching figures for `CN(C)CCCC1(c2ccc(F)cc2)OCc2cc(C#N)ccc21` (stereo not given): -57.3% (inactive) and 141%.
Regarding `CCCc1cc(=O)[nH]c(=S)[nH]1`, the inhibition was -113% (inactive) and the nuclei count was 126%.
For `CN(C)CCOC(C)(c1ccccc1)c1ccccn1` (stereo not given) the same measures were -17.5% (inactive) and 132%.
The matching figures for `CCCCNC(=O)NS(=O)(=O)c1ccc(C)cc1`: -56.6% (inactive) and 107%.
Regarding `CC(=O)[C@@]1(O)CC[C@H]2[C@@H]3C[C@H](C)C4=CC(=O)C=C[C@]4(C)[C@@]3(F)[C@@H](O)C[C@@]21C`, the inhibition is -32.9% (inactive) and the nuclei count was found to be 121%.
The matching figures for `O=C1NC(=O)C(c2ccccc2)(c2ccccc2)N1`: 23.3% (inactive) and 102%.
For `CC(C)(C)NC[C@H](O)COc1nsnc1N1CCOCC1` the same measures were -120% (inactive) and 119%.
For `O=C(O)CCC(=O)Nc1ccc(S(=O)(=O)Nc2nccs2)cc1` the same measures were -59.2% (inactive) and 110%.
For `Cc1cc(C(C)(C)C)cc(C)c1CC1=NCCN1`, the nuclei count came to 129% and the inhibition was -76.9% (inactive).
Regarding `CN(C)CCCN1c2ccccc2Sc2ccccc21`, the nuclei count was 110% and the inhibition was 3.6% (inactive).
On to `Nc1ccc(C(=O)O)c(O)c1`, for which the inhibition is -66.9% (inactive) and -44% (inactive); the nuclei count was 121% and 120%.
With `CC(=O)[C@H]1CC[C@H]2[C@@H]3CCC4=CC(=O)CC[C@]4(C)[C@H]3CC[C@]12C`, the inhibition is -153% (inactive) and the nuclei count worked out at 125%.
For `O=c1n(CCCN2CCN(c3cccc(Cl)c3)CC2)nc2ccccn12` the same measures were -117% (inactive) and 124%.
The matching figures for `Cn1c(=O)c2c(ncn2CC(O)CO)n(C)c1=O` (stereo not given): -81.8% (inactive) and 127%.
The matching figures for `CC1(C)S[C@@H]2[C@H](NC(=O)Cc3ccccc3)C(=O)N2[C@H]1C(=O)O`: -6% (inactive) and 104%.
Take `CN(C)C(=O)Oc1ccc[n+](C)c1`: the inhibition was -27% (inactive) and the nuclei count turned out to be 132%.
The matching figures for `CCCOc1ccc2nc(NC(=O)OC)[nH]c2c1`: -34% (inactive) and 126%.
The matching figures for `OC(CCN1CCCCC1)(c1ccccc1)C1CCCCC1` (stereo not given): -31.1% (inactive) and 119%.
Turning to `O=c1c(O)c(-c2ccc(O)cc2O)oc2cc(O)cc(O)c12`, the nuclei count came out at 114% and the inhibition is 3% (inactive).
For the molecule `COC(=O)Nc1nc2ccc(C(=O)c3ccccc3)cc2[nH]1`, the inhibition was -48.7% (inactive) and the nuclei count is 112%.
For `CCc1cccc2c3c([nH]c12)C(CC)(CC(=O)O)OCC3` (stereo not given) the same measures were -122% (inactive) and 126%.
The matching figures for `C[N+](C)(C)CCCCCCCCCC[N+](C)(C)C`: -38.7% (inactive) and 126%.
As to `O=C(c1ccc(F)cc1)C1CCN(CCn2c(=O)[nH]c3ccccc3c2=O)CC1`, the nuclei count turned out to be 112% and the inhibition is -46.9% (inactive).
Consider `CCN1CCN(C(=O)N[C@@H](C(=O)N[C@@H]2C(=O)N3[C@@H]2SC(C)(C)[C@@H]3C(=O)O)c2ccccc2)C(=O)C1=O`, for which the inhibition was -1.2% (inactive) and the nuclei count worked out at 101%.
Take `Cc1ncc([N+](=O)[O-])n1CCO`: the nuclei count stood at 110% and the inhibition is -67% (inactive).

A short description of the next assay: Primary imaging screen for DUSP6 inhibitors that restore phospho-Erk in transfected HeLa cells, chemical complementation (AID 609). As to conditions: HeLa MKP-3 transfected, phospho-Erk imaging KS statistic; measured here: cell density z-score; at 10 µM; cells stimulated with TPA for 15 min.
Regarding `CN1Cc2c(N)cccc2C(c2ccccc2)C1` (stereo not given), the z-score is -0.942.
Same read-out and setting: to `Cc1cn([C@H]2C=C[C@@H](CO)O2)c(=O)[nH]c1=O` belongs -0.857; to `COC(=O)c1ccc(N2C(=O)CC(N3CCN(C(=O)c4ccco4)CC3)C2=O)cc1` (stereo not given), 0.106; to `C[C@H]1C[C@H]2[C@@H]3CCC4=CC(=O)C=C[C@]4(C)[C@@]3(Cl)[C@@H](O)C[C@]2(C)[C@@]1(O)C(=O)CO`, 0.584.
Still for that read-out and setting: the value for `CCCC1O[C@@H]2C[C@H]3[C@@H]4CCC5=CC(=O)C=C[C@]5(C)[C@H]4[C@@H](O)C[C@]3(C)[C@]2(C(=O)CO)O1` (stereo not given in full) was 0.229.
`CNCCC(Oc1ccc(C(F)(F)F)cc1)c1ccccc1` (stereo not given): the z-score was -0.242.
In the case of `Clc1ccc(Cn2c(CN3CCCC3)nc3ccccc32)cc1`, the z-score was 0.217.
On the same count and under the same terms, to `CC(C)NCC(O)COc1ccc(CC(N)=O)cc1` (stereo not given) belongs -1.26; to `CC(C)C[C@H]1C(=O)N2CCC[C@H]2[C@]2(O)O[C@](NC(=O)[C@@H]3C=C4c5cccc6[nH]c(Br)c(c56)CC4N(C)C3)(C(C)C)C(=O)N12` (stereo not given in full), -0.747.
Still for that read-out and setting: to `CCOC(=O)c1cc2c(=O)n3cccc(C)c3nc2n(CCc2ccccc2)c1=N` belongs -0.746; to `CC(=O)OCC1=C(C(=O)O)N2C(=O)[C@@H](NC(=O)Cc3cccs3)[C@H]2SC1`, -0.65.
Consider `Cc1cccc(Nc2ccccc2C(=O)O)c1C`, for which the z-score is -1.12.
Regarding `CC(COc1ccccc1)N(CCCl)Cc1ccccc1` (stereo not given), the z-score stood at 0.673.
Consider `Cc1cc(C)nc(NS(=O)(=O)c2ccc(N)cc2)n1`, for which the z-score was -0.395.
Take `COc1cc(C2C(C#N)=C(N)Oc3cc(N)ccc32)cc(OC)c1OC` (stereo not given): the z-score was 0.957.
Consider `CN(C)CCCC1(c2ccc(F)cc2)OCc2cc(C#N)ccc21` (stereo not given), for which the z-score was -1.47.
Still for that read-out and setting: the value for `CCCc1cc(=O)[nH]c(=S)[nH]1` was 0.461; that for `CN(C)CCOC(C)(c1ccccc1)c1ccccn1` (stereo not given) was -0.381.
Regarding `CCCCNC(=O)NS(=O)(=O)c1ccc(C)cc1`, the z-score worked out at 0.542.
Molecule `CC(=O)[C@@]1(O)CC[C@H]2[C@@H]3C[C@H](C)C4=CC(=O)C=C[C@]4(C)[C@@]3(F)[C@@H](O)C[C@@]21C` had a z-score of 0.696.
For the molecule `O=C1NC(=O)C(c2ccccc2)(c2ccccc2)N1`, the z-score amounted to 0.136.
On the same count and under the same terms, to `CC(C)(C)NC[C@H](O)COc1nsnc1N1CCOCC1` belongs -0.0639; to `O=C(O)CCC(=O)Nc1ccc(S(=O)(=O)Nc2nccs2)cc1`, -1.01.
As for `Cc1cc(C(C)(C)C)cc(C)c1CC1=NCCN1`, the z-score turned out to be 0.444.
On the same count and under the same terms, to `CN(C)CCCN1c2ccccc2Sc2ccccc21` belongs 0.654; to `Nc1ccc(C(=O)O)c(O)c1`, 0.96 and 0.975; to `CC(=O)[C@H]1CC[C@H]2[C@@H]3CCC4=CC(=O)CC[C@]4(C)[C@H]3CC[C@]12C`, -0.82.
On the same count and under the same terms, the value for `O=c1n(CCCN2CCN(c3cccc(Cl)c3)CC2)nc2ccccn12` was -0.214.
For `Cn1c(=O)c2c(ncn2CC(O)CO)n(C)c1=O` (stereo not given), the z-score is 0.192.
Same read-out and setting: to `CC1(C)S[C@@H]2[C@H](NC(=O)Cc3ccccc3)C(=O)N2[C@H]1C(=O)O` belongs 1.44; to `CN(C)C(=O)Oc1ccc[n+](C)c1`, -0.869; to `CCCOc1ccc2nc(NC(=O)OC)[nH]c2c1`, 0.515.
On the same count and under the same terms, to `OC(CCN1CCCCC1)(c1ccccc1)C1CCCCC1` (stereo not given) belongs 0.0708; to `O=c1c(O)c(-c2ccc(O)cc2O)oc2cc(O)cc(O)c12`, -0.466.
On to `COC(=O)Nc1nc2ccc(C(=O)c3ccccc3)cc2[nH]1`, for which the z-score was 1.8.
The same measure, in the same setting: to `CCc1cccc2c3c([nH]c12)C(CC)(CC(=O)O)OCC3` (stereo not given) belongs -0.0395.
Consider `C[N+](C)(C)CCCCCCCCCC[N+](C)(C)C`, for which the z-score was -0.332.
For the molecule `O=C(c1ccc(F)cc1)C1CCN(CCn2c(=O)[nH]c3ccccc3c2=O)CC1`, the z-score was found to be 0.976.
The same measure, in the same setting: to `CCN1CCN(C(=O)N[C@@H](C(=O)N[C@@H]2C(=O)N3[C@@H]2SC(C)(C)[C@@H]3C(=O)O)c2ccccc2)C(=O)C1=O` belongs -0.734.
Still for that read-out and setting: the value for `Cc1ncc([N+](=O)[O-])n1CCO` was 0.289.

In general, inhibition refers to the relative decrease from the control value, in per cent.
